Data from PubChem BioAssay AID1159580 (chemical genetic matrix, 2015).
Several values for one entry are separate records, joined by “and”; a condition that tells them apart may be missing. Identical values can stand only once. Out of some 5,500 compounds screened, about 2,000 (36%) were called active. Another 18% or so got no clear call; they are omitted. Cut-off read from the data, not from the text of the source: active = normalized growth mostly below about 0.91 (no sharp cut-off); inconclusive = no clear call, values can overlap the other calls; inactive = mostly above about 0.92. The list shows a part of the results.

Assay: chemical genetic growth profiling, strain panel (AID 1159580);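 note: tested at 20 µM; growth read once vehicle control cultures reached saturation at 30 °C; 1 = growth at the plate median or of vehicle wells; lower values mean less growth of the strain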
Details: S. cerevisiae deletion strains, growth OD

Measured: normalized growth

OCC(O)CN1CCN(c2ccccc2)CC1 (stereo unspecified)
inactive: locus YAL013W, strain DEP1, hits give low values 0.995 | locus YAL021C, strain ccr4, hits give low values 0.923 | locus YAL026C, strain drs2, hits give low values 0.982 | locus YAL030W, strain snc1, hits give low values 0.996 | locus YBL061C, strain skt5, hits give low values 0.989 | locus YBR009C, strain hhf1, hits give low values 1 | locus YBR021W, strain FUR4, hits give low values 0.972 | locus YBR023C, strain chs3, hits give low values 0.997 | locus YBR171W, strain sec66, hits give low values 0.968 | locus YBR229C, strain ROT2, hits give low values 0.984 | locus YBR231C, strain swc5, hits give low values 0.999 | locus YBR279W, strain paf1, hits give low values 0.974 | locus YCL011C, strain gbp2, hits give low values 0.977 | locus YCL016C, strain dcc1, hits give low values 0.988 | locus YCL029C, strain bik1, hits give low values 0.978 | locus YCL061C, strain MRC1, hits give low values 0.973 | locus YCL069W, strain vba3, hits give low values 0.989 | locus YCR088W, strain abp1, hits give low values 0.98 | locus YDL005C, strain med2, hits give low values 0.963 | locus YDL035C, strain GPR1, hits give low values 1.02 | locus YDL040C, strain nat1, hits give low values 0.979 | locus YDL074C, strain BRE1, hits give low values 0.984 | locus YDL101C, strain DUN1, hits give low values 0.984 | locus YDL134C, strain PPH21, hits give low values 0.991 | locus YDL185W, strain tfp1, hits give low values 0.99 | locus YDL192W, strain arf1, hits give low values 0.995 | locus YDR001C, strain nth1, hits give low values 0.98 | locus YDR069C, strain doa4, hits give low values 0.982 | locus YDR101C, strain arx1, hits give low values 0.965 | locus YDR137W, strain rgp1, hits give low values 0.95 | locus YDR150W, strain NUM1, hits give low values 1 | locus YDR159W, strain sac3, hits give low values 1.01 | locus YDR162C, strain NBP2, hits give low values 1.01 | locus YDR195W, strain ref2 0.967 | locus YDR297W, strain sur2, hits give low values 0.982 | locus YDR318W, strain mcm21, hits give low values 0.989 | locus YDR334W, strain swr1, hits give low values 0.945 | locus YDR335W, strain msn5, hits give low values 0.978 | locus YDR388W, hits give low values 0.991 | locus YDR392W, strain spt3, hits give low values 0.931 | locus YDR502C, strain sam2, hits give low values 0.995 | locus YEL003W, strain gim4, hits give low values 0.938 | locus YEL037C, strain rad23, hits give low values 0.986 | locus YEL061C, strain CIN8 (second series), hits give low values 0.985 | locus YEL061C, strain CIN8, hits give low values 1 | locus YER015W, strain faa2, hits give low values 1 | locus YER016W, strain bim1, hits give low values 0.991 | locus YER110C, hits give low values 0.988 | locus YER111C, strain swi4, hits give low values 0.983 | locus YER155C, strain BEM2 (second series), hits give low values 1 | locus YER155C, strain BEM2, hits give low values 0.977 | locus YER167W, strain BCK2, hits give low values 1.01 | locus YGL078C, strain dbp3, hits give low values 0.991 | locus YGL086W, strain mad1, hits give low values 0.998 | locus YGL167C, strain pmr1, hits give low values 0.998 | locus YGL173C, strain kem1, hits give low values 0.978 | locus YGL227W, strain vid30, hits give low values 0.985 | locus YGL240W, strain doc1, hits give low values 1.01 | locus YGL248W, strain PDE1, hits give low values 0.975 | locus YGL253W, strain hxk2, hits give low values 0.993 | locus YGR078C, strain PAC10, hits give low values 0.99 | locus YGR135W, strain pre9, hits give low values 0.98 | locus YGR229C, strain SMI1, hits give low values 1.01 | locus YGR252W, strain gcn5, hits give low values 1.08 | locus YHR013C, strain ard1, hits give low values 0.953 | locus YHR027C, strain rpn1, hits give low values 0.984 | locus YHR030C, strain SLT2, hits give low values 0.991 and 0.969 | locus YHR079C, strain IRE1 (second series), hits give low values 0.991 | locus YHR079C, strain IRE1, hits give low values 0.965 | locus YHR094C, strain hxt1, hits give low values 0.992 | locus YHR129C, strain ARP1, hits give low values 0.985 | locus YHR142W, strain chs7, hits give low values 0.932 | locus YHR200W, strain rpn10, hits give low values 0.993 | locus YIL066C, strain RNR3, hits give low values 1 | locus YIL073C, strain SPO22, hits give low values 1.03 | locus YIL125W, strain kgd1, hits give low values 1 | locus YIR030C, strain dcg1, hits give low values 0.988 | locus YJL092W, strain hpr5, hits give low values 0.965 | locus YJL095W, strain BCK1 (second series), hits give low values 0.989 | locus YJL095W, strain BCK1, hits give low values 0.981 and 0.975 | locus YJL115W, strain asf1, hits give low values 0.965 | locus YJL129C, strain trk1, hits give low values 0.957 | locus YJL134W, strain LCB3, hits give low values 0.988 | locus YJL154C, strain vps35, hits give low values 0.983 | locus YJL164C, strain tpk1, hits give low values 0.966 | locus YJL166W, strain qcr8, hits give low values 1 | locus YJL168C, strain set2, hits give low values 0.983 | locus YJL187C, strain SWE1 (second series), hits give low values 0.988 | locus YJL187C, strain SWE1, hits give low values 0.981 | locus YJR043C, strain POL32, hits give low values 0.977 | locus YJR066W, strain TOR1, hits give low values 0.908
